Molecules are shown by their SMILES. Potency and affinity values are given separately. A number with no mark means an inactive call. No rule for the calls is given here.

For this experiment, the target named is Kelch-like ECH-associated protein 1 (Homo sapiens) + Nuclear factor erythroid 2-related factor 2 (Homo sapiens) (UniProt Q14145+Q16236). In words: Keap1-Nrf2 protein-protein interaction inhibitors, dose response, biochemical, fluorescence polarization, cherry-picked samples (AID 588683).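 Also: Kelch domain of Keap1 binding a fluorescein-labelled 9mer Nrf2 peptide; more negative means stronger inhibition of peptide binding.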 The note with it: Keap1/Nrf2 peptide fluorescence polarization, plate reader; series mostly up to 26 µM; activity change, negative = inhibition: at the top concentration.
Kelch-like ECH-associated protein 1 (Homo sapiens) + Nuclear factor erythroid 2-related factor 2 (Homo sapiens), sequence (Q14145 whole entry, looked up, the tested form may be a part): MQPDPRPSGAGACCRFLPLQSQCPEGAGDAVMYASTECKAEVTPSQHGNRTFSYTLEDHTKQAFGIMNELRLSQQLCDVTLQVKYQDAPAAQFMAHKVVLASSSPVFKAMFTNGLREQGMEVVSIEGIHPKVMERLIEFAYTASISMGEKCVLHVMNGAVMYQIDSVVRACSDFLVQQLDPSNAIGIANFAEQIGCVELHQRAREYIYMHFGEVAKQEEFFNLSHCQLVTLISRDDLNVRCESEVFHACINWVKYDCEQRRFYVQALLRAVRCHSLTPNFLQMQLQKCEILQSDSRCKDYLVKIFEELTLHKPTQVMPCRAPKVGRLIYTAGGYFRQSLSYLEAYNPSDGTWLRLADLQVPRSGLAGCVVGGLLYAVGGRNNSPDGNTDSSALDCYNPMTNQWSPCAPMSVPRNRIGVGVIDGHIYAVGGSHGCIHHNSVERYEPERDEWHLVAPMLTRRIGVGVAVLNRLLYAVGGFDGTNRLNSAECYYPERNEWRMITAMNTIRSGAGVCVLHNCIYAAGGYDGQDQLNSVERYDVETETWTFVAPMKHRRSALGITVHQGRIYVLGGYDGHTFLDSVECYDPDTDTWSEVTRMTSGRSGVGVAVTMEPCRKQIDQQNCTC
Kelch-like ECH-associated protein 1 (Homo sapiens) + Nuclear factor erythroid 2-related factor 2 (Homo sapiens), sequence (Q16236 whole entry, looked up, the tested form may be a part): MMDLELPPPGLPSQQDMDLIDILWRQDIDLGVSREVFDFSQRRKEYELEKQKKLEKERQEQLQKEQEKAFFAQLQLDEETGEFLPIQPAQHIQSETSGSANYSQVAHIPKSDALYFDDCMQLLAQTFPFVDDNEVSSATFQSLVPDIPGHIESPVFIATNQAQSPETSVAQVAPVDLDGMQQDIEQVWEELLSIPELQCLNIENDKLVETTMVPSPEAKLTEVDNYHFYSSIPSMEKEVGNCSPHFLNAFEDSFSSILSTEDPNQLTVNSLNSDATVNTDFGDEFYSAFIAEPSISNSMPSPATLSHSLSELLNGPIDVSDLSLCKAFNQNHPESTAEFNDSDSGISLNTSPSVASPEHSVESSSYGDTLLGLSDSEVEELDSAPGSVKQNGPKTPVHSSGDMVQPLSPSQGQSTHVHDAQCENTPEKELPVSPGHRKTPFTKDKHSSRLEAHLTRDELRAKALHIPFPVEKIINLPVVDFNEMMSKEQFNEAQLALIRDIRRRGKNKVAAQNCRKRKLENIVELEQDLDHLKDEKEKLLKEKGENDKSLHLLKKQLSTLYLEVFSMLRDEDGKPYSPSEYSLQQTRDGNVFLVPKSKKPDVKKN
For the compound `COc1cc(Cl)c(C)cc1NCC(=O)Nc1cccc(S(=O)(=O)N2CCCC2)c1`, the “activity change, negative = inhibition” value was -4.11%.

Take `COc1cc2c3nnc(-c4ccc(F)cc4)c-3cn(Cc3ccccc3)c2cc1OC`: the “activity change, negative = inhibition” value was 124%.

As for `CC[C@H](C)[C@H](NC(=O)OCc1ccccc1)C(=O)OCC(=O)N1CCN(c2ccc(F)cc2)CC1`, the “activity change, negative = inhibition” value is -5.51%.

As for `Cc1ccc2cc(CN(CCCO)S(=O)(=O)c3cccc4nsnc34)c(=O)[nH]c2c1C`, the “activity change, negative = inhibition” value was -7.45%.

As for `O=c1ccc2cc3c4c(c2o1)CCCN4CCC3`, the “activity change, negative = inhibition” value is -45.4%.

For the compound `CCOC(=O)C1=C(CSc2nc3c(cc2C#N)CN(C)CC3)OC(N)=C(C#N)C1c1ccncc1` (stereo not drawn), the “activity change, negative = inhibition” value is 0.422%.

As to `Cc1cccc(C)c1NC(=O)CSc1nnc(-c2ccco2)c(-c2ccco2)n1`, the “activity change, negative = inhibition” value was -2.35%.

For `Oc1[nH]c2ccccc2c1N=Nc1ccccc1F`, the “activity change, negative = inhibition” value is 396%.

For `CN1CC=C2C(C#N)=C(N)C(C#N)(C#N)C(c3ccsc3)C2C1` (stereo not drawn), the “activity change, negative = inhibition” value is -0.634%.

`NC(=O)C1CCN(C2=C(Cl)C(=O)c3ccccc3C2=O)CC1`: the “activity change, negative = inhibition” value was -5.27%.

`Cc1ccccc1OCCC(=O)Nc1cc(S(=O)(=O)N2CCCCC2)ccc1N1CCN(C)CC1`: the “activity change, negative = inhibition” value is 2.61%.

For the compound `CC(C)C1OC2(C)OC(=N)C1(C#N)C(C#N)(C#N)C2c1ccccc1` (stereo not drawn), the “activity change, negative = inhibition” value is -7.88%.

Regarding `C=CCn1c(=O)/c(=C/c2ccsc2)s/c1=C(\C#N)C(=O)NCCN1CCOCC1`, the “activity change, negative = inhibition” value is -7.84%.

Turning to `Cc1sc2ccccc2[n+]1CC(=O)c1ccccc1`, the “activity change, negative = inhibition” value was 12.6%.

Take `O=C(CCN1C(=O)/C(=C/c2ccco2)SC1=S)Nc1ccc(O)cc1C(=O)O`: the “activity change, negative = inhibition” value was 4.28%.

For the compound `COc1ccc(C=Nc2cccnc2N)cc1`, the “activity change, negative = inhibition” value was -5.56%.

For the compound `CCCCN(C(=O)CC1CCCCC1)c1c(N)n(CC(C)C)c(=O)[nH]c1=O`, the “activity change, negative = inhibition” value is -8.63%.

With `CCCN1CNC(=S)N(c2cc(C)ccc2C)C1`, the “activity change, negative = inhibition” value is -10%.

Regarding `Nc1c(Cl)ncnc1NCc1ccccc1`, the “activity change, negative = inhibition” value is -12.4%.

`Cc1nc(-c2ccc(S(=O)(=O)N3CCCN(CCc4ccccc4)CC3)s2)cs1`: the “activity change, negative = inhibition” value is -12.4%.

Consider `COc1ccccc1N(C)S(=O)(=O)c1ccc(C(=O)NCc2ccccc2CN2CCCC2)cc1`, for which the “activity change, negative = inhibition” value was -4.38%.

As to `Cc1ccc(S(=O)(=O)N2CCCCC2)cc1NC(=O)c1ccccc1Cl`, the “activity change, negative = inhibition” value is -12.1%.

As to `CCCC(=O)Nc1ccc(C(=O)NCCCn2ccnc2)cc1`, the “activity change, negative = inhibition” value is 9.53%.

As to `CCCCCCOC(=O)C(C#N)c1nc2ccccc2nc1N1CCOCC1` (stereo not drawn), the “activity change, negative = inhibition” value is -1.81%.

Turning to `O=C(Nn1cnnc1)c1ccc(Cl)c(Cl)c1`, the “activity change, negative = inhibition” value is 4.89%.

Take `Cc1cccn2c(=O)c3cc(S(=O)(=O)c4ccccc4)c(=N)n(Cc4cccnc4)c3nc12`: the “activity change, negative = inhibition” value was -9.58%.

`COC(=O)c1ccc(OC(=O)CN2C(=O)c3ccccc3C2=O)cc1`: the “activity change, negative = inhibition” value was -6.97%.

As to `CNS(=O)(=O)c1ccc2c3c(cccc13)C(=O)N2C`, the “activity change, negative = inhibition” value was -7.61%.

Turning to `N=c1c(C(=O)NC2CCCC2)cc2c(=O)n3ccccc3nc2n1Cc1ccccc1`, the “activity change, negative = inhibition” value is -5.93%.

As to `CC(Sc1nc2ccccc2s1)C(=O)Nc1nnc(C(C)C)s1` (stereo not drawn), the “activity change, negative = inhibition” value is -5.87%.

Consider `CC(=O)Nc1ccc(NS(=O)(=O)c2ccc3c(c2)oc(=O)n3C)cc1`, for which the “activity change, negative = inhibition” value was -3.36%.

Regarding `Cc1ccc(NC(=S)NCc2ccc(F)cc2)c(C)c1`, the “activity change, negative = inhibition” value is 17%.

Turning to `CC1(C)CC(=O)C2=C(C1)OC1=C(C2)C(=O)CC(C)(C)C1`, the “activity change, negative = inhibition” value was -5.94%.

For `CCOC(=O)c1c(NC(=O)CN2CCN(S(=O)(=O)c3cc(Cl)ccc3Cl)CC2)sc(C(=O)N(C)C)c1C`, the “activity change, negative = inhibition” value was -10.3%.

`Cc1cccc(NC(=O)CCN2CCCCC2)c1`: the “activity change, negative = inhibition” value was 0.772%.

As for `CCOC(=O)N1CCN(Cc2ccccc2Cl)CC1`, the “activity change, negative = inhibition” value was -11.2%.

As for `C/C(=N/Nc1ccccc1C(=O)O)c1cccs1`, the “activity change, negative = inhibition” value was -6.44%.

In the case of `COCCCN1C(=O)c2ccc(C(=O)Nc3ccc(C)cc3C)cc2C1=O`, the “activity change, negative = inhibition” value was -4.5%.

Source of the values: PubChem BioAssay AID588683 (Broad Institute, 2011).
